ST2 IL33 inh: inhibitors of human ST2 (IL1RL1) binding to IL-33, primary screen, biochemical, AlphaLISA. inhibition, % for hits at 17 µM. AlphaLISA ST2-Fc/biotin-IL-33 interaction, 1 h. Interleukin-1 receptor-like 1 (Homo sapiens), Q01638. actives 2.3% (n = 78,000); in the data active means inhibition above about 30%
An asterisk follows results filed as active; i = inactive. Only a selection was taken, and hits are over-represented in it overall.

SMILES	ST2 IL33 inh
Cc1ccccc1Cn1c(C(C)NC(=O)C(C)(C)C)nc2ccccc21 (stereo not drawn)	i
Cc1ccc(-c2nc3cnccn3c2Nc2ccc3c(c2)OCO3)o1	i
Cc1csc(=Nc2ccccc2)n1CC(=O)c1ccc(Cl)cc1	36.0%*
CCNC(=O)N[C@H]1CO[C@H]2[C@@H]1OC[C@H]2OC	i
CN(C)CCN(C)[C@@H]1[C@H](O)[C@H](CO)O[C@@H]1CNC(=O)c1ccco1	i
CCN1C(=O)N(CCN(C)C)C(=O)C12CCN(Cc1ccc(SC)cc1)CC2	51.0%*
O=C1C=C(Nc2cccc(C(F)(F)F)c2)C(=O)c2ccccc21	31.0%*
CCSCCOC(=O)C1=C(C)NC2=C(C(=O)CCC2)C1c1cccc(Br)c1 (stereo not drawn)	i
Cc1ccccc1CN1CCC(CN(Cc2cccnc2)C(=O)c2scnc2C)CC1	i
COc1cc(S(=O)(=O)N2CCOCC2)c(OC)cc1Cl	i
COC(=O)c1cc2n(n1)CCCN(C(=O)C(=O)Nc1ccc(F)cc1)C2	i
O=[N+]([O-])c1ccc(N2CCN(c3nc(N4CCN(CCO)CC4)nc4ccccc34)CC2)cc1	31.0%*
COc1ccc(C(=O)Nc2ccc3nn(-c4ccc(F)cc4)nc3c2)cc1OC	i
COc1cccc(NC(=O)N[C@H]2[C@H](O)[C@@H](N3CCN(C(C)=O)CC3)[C@@H]3OC[C@H]2O3)c1	i
O=S(=O)(c1ccc(O)cc1)c1ccc(-c2ccccc2)cc1	i
CCOc1ccc2sc(C=NCc3ccco3)c(O)c2c1	31.0%*
CC(=O)Nc1ccc(S(=O)(=O)N[C@H]2C[C@@H](c3nc(-c4ccc5c(c4)OCO5)no3)N(C)C2)cc1	i
O=C1C[C@H]2CC[C@@H](CN1)N2C(=O)Cc1ccc(NC(=O)C2CC2)cc1	43.0%*
COc1ccc(OC)c(NC(=O)c2ccccc2Br)c1	i
Brc1cccc(C2=Nn3c(nnc3-c3cccnc3)SC2)c1	i
N#CC1=C(N)Oc2n[nH]c(-c3ccccc3)c2C1c1ccc([N+](=O)[O-])cc1Cl (stereo not drawn)	i
NC(=O)c1ccccc1NC(=O)CN(c1cccc([N+](=O)[O-])c1)S(=O)(=O)c1ccccc1	i
CC1CC(=O)Nc2cc([N+](=O)[O-])ccc2N1 (stereo not drawn)	i
CC1CCCC(NC(=O)CN2C(=O)/C(=C/c3ccccc3F)Sc3ccccc32)C1C (stereo not drawn)	32.0%*
COc1ccc(C(Nc2cc(C)ccn2)c2ccc3ccc(C)nc3c2O)cc1OC (stereo not drawn)	i
SMILES	ST2 IL33 inh
COc1ccc(OC)c(NC(NC(=O)c2ccco2)C(=O)c2ccc(Cl)cc2)c1 (stereo not drawn)	i
COc1ccc(-c2noc(CCC(=O)N3CCN(C4CCCCC4)CC3)n2)cc1	i
COc1cc([N+](=O)[O-])ccc1-c1ccc(/C=C2\C(=O)N(c3cccc(Cl)c3)N=C2C)o1	i
COC(=O)C1C(=O)NC(SC)=C(C#N)C1c1ccc(C)cc1 (stereo not drawn)	i
C=CCN(CC=C)S(=O)(=O)c1ccc(C(=O)Nc2sc3c(c2C#N)CCC3)cc1	i
CCOc1ccc(-n2c(SCc3cccc(F)c3)nc3c(c2=O)SCC3)cc1	i
Cc1ccc2nc(-c3ccc(C)o3)c(Nc3ccc4c(c3)OCCO4)n2c1	i
O=C(O)c1ccc(O)c(C=Nc2ccc(Br)cc2)c1	i
COc1ccc(-c2nc(C#N)c(N3CCOCC3)o2)cc1	i
CC(=O)Nc1nc(C)c(-c2csc(Nc3ccc(Br)cc3)n2)s1	i
COc1cccc(C2CCN2C(=O)Nc2n[nH]c(CCc3ccccc3)n2)c1 (stereo not drawn)	i
CN(C)c1ccc(CN2CCc3c([nH]c4ccccc34)C2)cc1	32.0%*
C=CCOc1ccc(C=Nc2ccc(C)cc2C)c(O)c1	38.0%*
Cc1ccc(N2C(=O)C3C4C=CC(O4)C3C2=O)cc1[N+](=O)[O-] (stereo not drawn)	i
O=C(O)c1ccc(CN2C[C@H](O)C[C@H]2c2nc(-c3ccccc3)no2)cc1	i
COc1cc(Br)c(Br)c(C=Nc2cc(C)ccc2O)c1O	i
COc1ccc(-n2nc(C(=O)NCc3ccco3)c3c4ccccc4n(C)c3c2=O)cc1Cl	i
O=C(O)c1ccc(N2CCCC2)c([N+](=O)[O-])c1	i
Nc1ccc(Nc2ccccc2)c(Cl)c1	44.0%*
CC(=O)c1ccc(NC(=O)/C(=C\c2ccc3c(c2)OCO3)NC(=O)c2ccccc2Cl)cc1	i
O=C(CSc1nnc(-c2ccco2)n1-c1ccccc1)NCC1CCCO1 (stereo not drawn)	i
Cc1ccnc(NS(=O)(=O)c2ccc(NC(=O)CSc3nc4ccccc4[nH]3)cc2)n1	i
COc1ccccc1N=c1oc2c(OC)cccc2cc1C(=O)NC(C)=O	i
C[C@@H](NC(=O)/C(C#N)=C/c1ccc(O)c(O)c1)c1ccccc1	58.0%*
CCCCN(C)C(=O)Cc1c(C(=O)O)[nH]c2ccccc12	i
SMILES	ST2 IL33 inh
N/C(=N/OC(=O)COc1ccccc1)c1ccccn1	i
COC(=O)c1c(NC(=O)c2ccc(F)cc2)sc2c1CCN(C(C)C)C2	i
Cc1ccc(S(=O)(=O)Nc2ccccc2F)cc1	i
CCCc1nc2oc3c(-c4ccccc4)c(C(=O)O)c(C)nc3c2c2c1COC(C)(C)C2	i
CN(CC(=O)Nc1ccc(Cl)cc1F)CC1CC(=O)N(C2CCCC2)C1 (stereo not drawn)	i
O=C(CSc1nnnn1-c1ccccc1)Nc1ccc2c(c1)OCO2	i
Cc1nn(C)c(Cl)c1-c1c(-c2ccccc2)ncn1C1CC=CC1	i

Screens as filed in PubChem.
